# According to PMC7862700, “An all-to-all approach to the identification of sequence-specific readers for epigenetic DNA modifications on cytosine”:
# Experiments:
# Experiment in all cases: DAPPL (digital affinity profiling via proximity ligation, sequencing); 10 mM Tris-HCl pH 7.5, 50 mM NaCl, 1 mM DTT, 4% glycerol, room temperature, 30 min; GST-TFs on glutathione beads, 16-mer random dsDNA library, 0.1% formaldehyde crosslink after washing; high values mean tight binding
# Details in all cases: protein: recombinant; tags: N-terminal GST; dsDNA, one strand shown
# FLI1 = target: T1, FLI1 (Homo sapiens, UniProt Q01543 1-452)
# T1 sequence: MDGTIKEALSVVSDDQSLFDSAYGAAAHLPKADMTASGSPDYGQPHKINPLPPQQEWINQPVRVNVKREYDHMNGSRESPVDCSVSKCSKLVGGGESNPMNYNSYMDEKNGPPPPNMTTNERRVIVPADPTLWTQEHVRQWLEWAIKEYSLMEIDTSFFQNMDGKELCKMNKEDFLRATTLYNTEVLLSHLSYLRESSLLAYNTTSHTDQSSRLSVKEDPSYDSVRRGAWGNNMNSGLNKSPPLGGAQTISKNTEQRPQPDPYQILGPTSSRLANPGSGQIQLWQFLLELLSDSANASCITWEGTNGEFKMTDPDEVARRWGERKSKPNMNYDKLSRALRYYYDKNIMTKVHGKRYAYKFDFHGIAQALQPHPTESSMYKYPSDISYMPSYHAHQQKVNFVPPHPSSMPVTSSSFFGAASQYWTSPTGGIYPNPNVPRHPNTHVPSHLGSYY
# Method in brief: (§1)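 Human transcription factors fused to GST were expressed in yeast, captured on glutathione beads, given DNA barcodes and pooled with a GST-only negative control. Pools were incubated with 200 nmole of a 16-mer random double-stranded DNA library in Tris/NaCl/DTT/glycerol buffer at room temperature for 30 min. They were then washed, crosslinked with 0.1% formaldehyde, proximity-ligated (BsaI/T4 ligase, 1 h, 37 °C), PCR-amplified and sequenced on an Illumina NextSeq500. Binding signal is each 6-mer's read frequency for a factor divided by its frequency for the GST control.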
# ELK1 = target: T2, ELK1 (Homo sapiens, UniProt P19419 1-428)
# T2 sequence: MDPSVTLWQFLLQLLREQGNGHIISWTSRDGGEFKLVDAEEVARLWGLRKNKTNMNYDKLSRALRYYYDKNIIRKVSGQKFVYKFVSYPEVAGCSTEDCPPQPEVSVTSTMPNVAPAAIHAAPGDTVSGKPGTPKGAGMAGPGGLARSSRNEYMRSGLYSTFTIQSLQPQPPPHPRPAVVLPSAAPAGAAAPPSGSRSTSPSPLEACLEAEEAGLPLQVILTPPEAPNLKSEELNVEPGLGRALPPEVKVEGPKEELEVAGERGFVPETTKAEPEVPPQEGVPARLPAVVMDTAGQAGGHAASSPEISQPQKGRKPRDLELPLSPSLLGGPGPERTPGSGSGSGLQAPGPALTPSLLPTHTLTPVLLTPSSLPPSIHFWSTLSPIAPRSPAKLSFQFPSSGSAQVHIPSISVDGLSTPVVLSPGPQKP
# Method in brief: as §1
# GABPA = target: T3, GABPA (Homo sapiens, UniProt Q06546 1-454)
# T3 sequence: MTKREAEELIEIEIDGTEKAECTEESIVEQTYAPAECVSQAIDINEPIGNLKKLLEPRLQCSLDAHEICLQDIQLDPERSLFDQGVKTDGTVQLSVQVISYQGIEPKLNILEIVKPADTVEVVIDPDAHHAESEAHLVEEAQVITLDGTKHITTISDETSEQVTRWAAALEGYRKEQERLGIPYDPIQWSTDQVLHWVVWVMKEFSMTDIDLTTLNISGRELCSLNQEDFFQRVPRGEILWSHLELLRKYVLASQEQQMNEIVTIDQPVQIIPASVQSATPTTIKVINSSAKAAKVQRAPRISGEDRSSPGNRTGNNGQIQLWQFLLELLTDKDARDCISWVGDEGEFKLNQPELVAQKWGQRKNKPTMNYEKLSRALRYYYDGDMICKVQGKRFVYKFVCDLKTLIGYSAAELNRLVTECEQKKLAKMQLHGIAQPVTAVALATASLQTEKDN
# Method in brief: as §1
# ERG = target: T4, ERG (Homo sapiens, UniProt P11308 1-479)
# T4 sequence: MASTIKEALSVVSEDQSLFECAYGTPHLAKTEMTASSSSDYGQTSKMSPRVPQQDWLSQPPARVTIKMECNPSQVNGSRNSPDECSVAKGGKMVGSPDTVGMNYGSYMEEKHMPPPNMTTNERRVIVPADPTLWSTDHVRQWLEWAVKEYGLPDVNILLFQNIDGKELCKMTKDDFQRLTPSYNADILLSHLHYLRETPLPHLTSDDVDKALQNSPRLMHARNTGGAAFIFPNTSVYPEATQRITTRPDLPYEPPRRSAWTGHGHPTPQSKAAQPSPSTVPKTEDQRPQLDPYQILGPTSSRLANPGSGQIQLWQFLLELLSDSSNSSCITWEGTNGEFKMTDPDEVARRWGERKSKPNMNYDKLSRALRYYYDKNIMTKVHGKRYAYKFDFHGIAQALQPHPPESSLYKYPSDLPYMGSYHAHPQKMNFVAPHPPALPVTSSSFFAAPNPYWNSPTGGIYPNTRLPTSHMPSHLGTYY
# Method in brief: as §1
# ELF1 = ELF1 (Homo sapiens, UniProt P32519 1-619)
# Sequence of ELF1 (P32519 whole entry): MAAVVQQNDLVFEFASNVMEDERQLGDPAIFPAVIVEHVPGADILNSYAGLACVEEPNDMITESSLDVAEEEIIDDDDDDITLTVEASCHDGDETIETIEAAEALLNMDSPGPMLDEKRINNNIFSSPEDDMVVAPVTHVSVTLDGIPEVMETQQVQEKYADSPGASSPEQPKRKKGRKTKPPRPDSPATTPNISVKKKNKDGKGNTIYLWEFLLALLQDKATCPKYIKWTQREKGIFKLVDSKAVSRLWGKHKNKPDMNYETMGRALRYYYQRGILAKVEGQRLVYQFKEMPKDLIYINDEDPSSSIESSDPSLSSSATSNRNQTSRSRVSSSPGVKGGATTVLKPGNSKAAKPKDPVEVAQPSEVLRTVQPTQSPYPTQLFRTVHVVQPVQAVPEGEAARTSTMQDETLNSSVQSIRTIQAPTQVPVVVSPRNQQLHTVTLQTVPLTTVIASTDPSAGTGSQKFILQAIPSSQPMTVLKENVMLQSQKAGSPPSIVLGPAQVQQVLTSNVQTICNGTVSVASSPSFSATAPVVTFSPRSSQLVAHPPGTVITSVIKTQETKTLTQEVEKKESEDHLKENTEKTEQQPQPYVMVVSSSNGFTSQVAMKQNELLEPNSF
# Method in brief: as §1
# SPIB = SPIB (Homo sapiens, UniProt Q01892 1-262)
# Sequence of SPIB (Q01892 whole entry): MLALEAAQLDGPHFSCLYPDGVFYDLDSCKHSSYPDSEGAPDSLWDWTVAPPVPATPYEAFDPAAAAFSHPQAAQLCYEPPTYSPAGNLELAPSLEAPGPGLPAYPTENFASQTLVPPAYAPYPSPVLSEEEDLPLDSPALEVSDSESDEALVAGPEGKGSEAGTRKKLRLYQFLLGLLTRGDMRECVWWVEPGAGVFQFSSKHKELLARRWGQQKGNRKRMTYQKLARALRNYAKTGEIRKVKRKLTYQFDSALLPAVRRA
# Method in brief: as §1
# ELK3 = target: T5, ELK3 (Homo sapiens, UniProt P41970 1-407)
# T5 sequence: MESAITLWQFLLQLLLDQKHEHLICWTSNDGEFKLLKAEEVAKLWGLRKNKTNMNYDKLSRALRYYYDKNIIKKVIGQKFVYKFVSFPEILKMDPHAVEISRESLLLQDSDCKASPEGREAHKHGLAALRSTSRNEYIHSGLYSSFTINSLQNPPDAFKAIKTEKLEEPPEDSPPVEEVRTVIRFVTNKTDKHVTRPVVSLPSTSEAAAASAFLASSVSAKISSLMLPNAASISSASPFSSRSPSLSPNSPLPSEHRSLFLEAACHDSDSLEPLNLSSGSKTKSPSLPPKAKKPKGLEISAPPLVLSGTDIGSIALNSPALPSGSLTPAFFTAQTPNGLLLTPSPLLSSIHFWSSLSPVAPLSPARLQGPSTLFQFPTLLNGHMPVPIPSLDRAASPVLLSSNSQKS
# Method in brief: as §1
# SPIC = target: T6, SPIC (Homo sapiens, UniProt Q8N5J4 1-248)
# T6 sequence: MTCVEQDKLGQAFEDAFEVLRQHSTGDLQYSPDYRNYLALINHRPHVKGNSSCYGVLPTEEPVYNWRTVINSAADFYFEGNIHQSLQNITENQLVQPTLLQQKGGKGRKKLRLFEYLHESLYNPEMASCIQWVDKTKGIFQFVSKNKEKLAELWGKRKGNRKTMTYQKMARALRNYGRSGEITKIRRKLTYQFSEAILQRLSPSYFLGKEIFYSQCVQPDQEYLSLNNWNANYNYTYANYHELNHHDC
# Method in brief: as §1
# ELF4 = ELF4 (Homo sapiens, UniProt Q99607 1-663)
# Sequence of ELF4 (Q99607 whole entry): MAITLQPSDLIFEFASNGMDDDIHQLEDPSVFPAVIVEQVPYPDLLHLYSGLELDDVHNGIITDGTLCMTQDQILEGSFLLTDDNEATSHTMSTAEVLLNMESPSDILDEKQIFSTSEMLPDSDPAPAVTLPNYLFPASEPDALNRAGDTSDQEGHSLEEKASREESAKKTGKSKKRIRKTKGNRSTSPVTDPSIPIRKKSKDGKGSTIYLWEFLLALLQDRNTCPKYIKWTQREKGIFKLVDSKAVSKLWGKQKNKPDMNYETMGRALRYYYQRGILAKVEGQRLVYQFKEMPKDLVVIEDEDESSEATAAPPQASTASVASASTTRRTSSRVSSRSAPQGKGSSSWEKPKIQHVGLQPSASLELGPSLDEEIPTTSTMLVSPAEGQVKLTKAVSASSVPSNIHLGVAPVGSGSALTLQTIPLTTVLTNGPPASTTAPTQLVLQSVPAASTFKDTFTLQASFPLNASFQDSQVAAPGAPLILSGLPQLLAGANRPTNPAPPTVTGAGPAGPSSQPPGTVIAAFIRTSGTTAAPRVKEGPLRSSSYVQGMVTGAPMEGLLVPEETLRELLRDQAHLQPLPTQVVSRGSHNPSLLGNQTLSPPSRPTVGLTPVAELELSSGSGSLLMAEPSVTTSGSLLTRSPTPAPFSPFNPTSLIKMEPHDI
# Method in brief: as §1
sequence,measurement,setting,value
ATAAGA,binding signal,FLI1,"1.02 fold enrichment (6-mer frequency, TF over GST control)"
same,binding signal,ELK1,"1.12 fold enrichment (6-mer frequency, TF over GST control)"
same,binding signal,GABPA,"1.08 fold enrichment (6-mer frequency, TF over GST control)"
same,binding signal,ERG,"1.11 fold enrichment (6-mer frequency, TF over GST control)"
same,binding signal,ELF1,"1.04 fold enrichment (6-mer frequency, TF over GST control)"
same,binding signal,SPIB,"1.04 fold enrichment (6-mer frequency, TF over GST control)"
same,binding signal,ELK3,"1.13 fold enrichment (6-mer frequency, TF over GST control)"
same,binding signal,SPIC,"1.03 fold enrichment (6-mer frequency, TF over GST control)"
same,binding signal,ELF4,"1.06 fold enrichment (6-mer frequency, TF over GST control)"
